The results in this text go back to PubChem BioAssay (NCI).

A short description of this assay: NCI Yeast Anticancer Drug Screen. Data for the rad14 strain (AID 159).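 Also: 0% = growth of vehicle-treated control cultures.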 The following applies: S. cerevisiae rad14 strain growth inhibition, hits give high values. On the procedure:
Growth inhibition of yeast strains with defined genetic alterations is measured as a screen for potential anti-cancer activity. Selected strains with alterations in DNA damage repair or cell cycle control were exposed to compounds and growth inhibition was measured relative to vehicle treated controls. The strain used in this assay is rad14

Compounds without any hit were thinned out: in the full panel of roughly 79,000, 15% have a hit. Calls of active or inactive are those of the source. Rule as the data show it: active = growth inhibition above about 70%; inactive = the rest. Starred links: 1 amine or outer side, 2 acyl side, 3 side chain; linkers in the order of their positions; H or OH if unused. Positions of bridges follow the written chain, without caps; N, C: chain ends. Non-standard residues stand in square brackets, D forms with d. Residues, ends and D or L forms follow the SMILES beside them. Chains are numbered I, II in the order given. Actinocin(9to1) = Cc1c2oc3c(C)ccc(C(=O)[*:1])c3nc-2c(C(=O)[*:2])c(N)c1=O; aThr = C[C@H](O)[C@H](N)C(=O)O; NMeV = CN[C@H](C(=O)O)C(C)C; Sar = CNCC(=O)O

With `Cc1ccc(C(C)C)c(C(=C2C=CC(=[N+](C)C)C=C2)c2c(C(C)C)ccc(C)c2O)c1O`, the growth inhibition by setting is: (at 1.2 µM) 1% (inactive); (at 3.7 µM) 19% (inactive); (at 11.0 µM) 98% (active); (at 33.0 µM) 94% (active); (at 100.0 µM) 85% (active).

Take `Cc1c2oc3c(C)ccc(C(=O)N[C@@H]4C(=O)N[C@H](C(C)C)C(=O)N5CCC[C@H]5C(=O)N(C)CC(=O)N(C)[C@@H](C(C)C)C(=O)O[C@H]4C)c3nc-2c(C(=O)N[C@@H]2C(=O)N[C@H](C(C)C)C(=O)N3CCC[C@H]3C(=O)N(C)CC(=O)N(C)[C@@H](C(C)C)C(=O)O[C@H]2C)c(N)c1=O` (I: [aThr][dV]P[Sar][NMeV] / II: [aThr][dV]P[Sar][NMeV]; ester I:1-I:C, II:1-II:C; linker I:N-II:N via Actinocin(9to1)): the growth inhibition (at 1.2 µM) is 3% (inactive); the growth inhibition (at 3.7 µM) was 32% (inactive); the growth inhibition (at 11.0 µM) is 75% (active); the growth inhibition (at 33.0 µM) is 97% (active); the growth inhibition (at 100.0 µM) was 98% (active).

On to `Cc1c(N=Nc2ccc(Cl)cc2)c(C)n(C2OC(CO)C(O)C(O)C2O)c(=S)c1C#N` (stereo not given), for which the growth inhibition was -2% (inactive) (at 1.2 µM); -3% (inactive) (at 3.7 µM); 6% (inactive) (at 11.0 µM); 28% (inactive) (at 33.0 µM); 71% (active) (at 100.0 µM).

As for `CN(C)N=Nc1ccc(NC=O)cc1`, the growth inhibition was 6% (inactive) (at 1.2 µM); 3% (inactive) (at 3.7 µM); 9% (inactive) (at 11.0 µM); 77% (active) (at 33.0 µM); 98% (active) (at 100.0 µM).

With `[Cl][Pt+2][Cl].[NH-]CC1(C[NH-])CCCCC1`, the growth inhibition (at 1.2 µM) was -29% (inactive); the growth inhibition (at 3.7 µM) was 6% (inactive); the growth inhibition (at 11.0 µM) is 96% (active); the growth inhibition (at 33.0 µM) is 98% (active); the growth inhibition (at 100.0 µM) is 98% (active).

On to `Oc1ccc(Cc2nccc3cc(O)c(O)cc23)cc1O`, for which the growth inhibition is 0% (inactive) (at 1.2 µM); 14% (inactive) (at 3.7 µM); 10% (inactive) (at 11.0 µM); 22% (inactive) (at 33.0 µM); 51% (inactive) (at 100.0 µM).

In the case of `CNC(=O)OCc1c(COC(=O)NC)c(C)n(-c2ccc(Cl)c(Cl)c2)c1C`, the growth inhibition runs as follows: (at 1.2 µM) -38% (inactive); (at 3.7 µM) -16% (inactive); (at 11.0 µM) 25% (inactive); (at 33.0 µM) 98% (active); (at 100.0 µM) 98% (active).

Turning to `CCCC#CCOC(=O)c1cc([N+](=O)[O-])cc([N+](=O)[O-])c1`, the growth inhibition is 0% (inactive) (at 1.2 µM); 28% (inactive) (at 3.7 µM); 98% (active) (at 11.0 µM); 99% (active) (at 33.0 µM); 99% (active) (at 100.0 µM).
